This note sets out measurements from PubChem BioAssay AID1085 (Emory University Molecular Libraries Screening Center, 2008).

The structures appear in SMILES notation. Out of some 220,000 compounds screened, about 930 (0.42%) were called active. The entries come from a sample that favours actives as a whole. Values without a mark were called inactive. No stated cut-off is given here; in the data, active means inhibition above about 50%; inactive means the rest.

The assay deals with Glycoprotein 42 (Epstein-Barr virus (strain AG876)) (UniProt Q1HVG2). The experiment in a line: Epstein-Barr virus gp42 inhibitors, primary screen, biochemical, uHTS, fluorescence polarization (AID 1085). Conditions: Fluorescence polarization binding assay, mP read-out; active compounds read high; tested at 21.74 µM.
Sequence of Glycoprotein 42 (Epstein-Barr virus (strain AG876)) (Q1HVG2 whole entry, looked up): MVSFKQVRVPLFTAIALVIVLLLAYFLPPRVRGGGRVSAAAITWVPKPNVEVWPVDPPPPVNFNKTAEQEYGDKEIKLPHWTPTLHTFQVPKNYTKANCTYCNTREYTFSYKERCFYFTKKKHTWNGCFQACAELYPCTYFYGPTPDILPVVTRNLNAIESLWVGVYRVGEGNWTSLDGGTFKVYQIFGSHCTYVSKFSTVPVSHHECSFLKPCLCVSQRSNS
Consider `COC(=O)CCCC1=CC2=CC(=O)C(C)(OC(=O)c3cccs3)C(=O)C2=CN1c1cccc(C#N)c1` (stereo not drawn), for which the inhibition was 78% (active). Consider `CCOc1ccc2nc(N3CCCN(C(=O)Nc4ccccc4C)CC3)c(C#N)cc2c1`, for which the inhibition was 53.8% (active). For `CC(=O)Nc1cccc(Oc2cc(C#N)c(C#N)cc2N2CCOCC2)c1` the value was -5.04%; for `CCCNc1c(N)c(=O)c1=O`, 2.64%. To `Cc1c(-c2cccc(Cl)c2)nc2ccccc2c1C(=O)OCC(=O)N(C)C1CCS(=O)(=O)C1` (stereo not drawn) belongs 27.8%; to `Cc1cc(C(=O)N/N=C/c2ccc(N3CCOCC3)cc2)c(C)o1`, -16.3%; to `Cc1ccc(S(=O)(=O)Nc2nc3ccccc3nc2N2CCc3ccccc3C2)cc1`, 8.67%.

For `Cc1ccc(S(=O)(=O)C(C#N)c2nc3ccccc3nc2N2CCCC2)cc1C` (stereo not drawn), the inhibition was 69.2% (active). For `CC(C)(C)NC(=O)CSC(=Nc1ccccc1F)NC#N`, the inhibition was 4.3%.

As for `COC(=O)CCSc1cc([N+](=O)[O-])cc2c1c(C1OCCS1)nn2-c1ccccc1` (stereo not drawn), the inhibition was 24.1%.

As for `Cc1c(C(=O)Nc2cccc(Cl)c2)cn2c(nc3ccccc32)c1C#N`, the inhibition is -23.4%. As to `C/C=C\C=C\C(=O)N1CC2(CC(c3cccc(NC(=O)/C(C)=C\C)c3)=NO2)C[C@H]1C(N)=O` (stereo partly drawn), the inhibition is -17.9%. Turning to `COc1ccc(-c2nc(CS(=O)CC(=O)NCc3cccnc3)c(C)o2)cc1OC` (stereo not drawn), the inhibition is -12.1%. To `Cc1c(C(=O)N2CCCc3ccccc32)sc2nc(-c3ccccc3)cn12` belongs -4.31%. For `COC(=O)CCCC1=CC2=CC(=O)C(C)(OC(=O)c3cccs3)C(=O)C2=CN1CC(C)C` (stereo not drawn) the value was 2.99%; for `Cc1ccc(-c2nc(SCC(=O)Nc3ccccc3OC(F)F)c3c(C)c(C(=O)O)sc3n2)cc1`, 92.6% (active). In the case of `N#C/C(=C(/O)Cc1cccc2ccccc12)c1nc2ccccc2s1`, the inhibition is 4%. Regarding `CCOc1cccc(=O)c2c(C)n(CC3CCCO3)c(C)c12` (stereo not drawn), the inhibition was 14.8%. To `[O-][N+]12CCCCC1CCCC2CO` (stereo not drawn) belongs -12%. As for `O=C(Nc1nnc(Cc2ccc(Cl)cc2)s1)c1ccncc1`, the inhibition is 0.5%. Turning to `FC(F)(F)c1ccc(-n2cn[nH]c2=S)cc1`, the inhibition is -0.1%.

Consider `CCOC(=O)/C(C#N)=C/c1ccc(N2CCN(Cc3ccccc3)CC2)cc1`, for which the inhibition is 128% (active). To `O=C(Nc1cn(-c2ccccc2)nc1-c1ccccc1)c1ccccc1` belongs -10.3%; to `Cc1ccc(C)c(SCc2nc3sc(C(=O)O)c(C)c3c(=O)[nH]2)c1`, -9.06%; to `CC(C)OC(=O)CN1C(=O)C(=O)c2ccccc21`, -5.73%.

As for `CC(=O)Nc1ccc(S(=O)(=O)N2CCN(C(=O)c3ccccc3F)CC2)cc1`, the inhibition is -7.73%.

Consider `CCOC(=O)C1=C(N)N(c2ccc(C)cc2)C2=C(C(=O)CCC2)C1c1cccs1` (stereo not drawn), for which the inhibition was -16.1%. Take `Cn1c(=O)n(C)c2cc(/C=N/NC(=O)c3cccc(Br)c3)ccc21`: the inhibition is -5.32%. In the case of `CCN(CC)c1ccc2cc(C(=O)O)c(=O)oc2c1`, the inhibition is -20.2%. To `CCCCN1C(=O)CC(N2CCOCC2)C1=O` (stereo not drawn) belongs -40.1%; to `O=C(Oc1c(-c2ccco2)oc2ccccc2c1=O)c1cccnc1`, -4.14%; to `CSc1cc(C)[nH]c(=O)n1`, 6.61%. For `O=C(C1=C(O)C(=O)N(CCOCCO)C1c1ccccn1)c1cccs1` (stereo not drawn) the value was -10.3%; for `Cc1cccc(N)c1SC1CCCCC1O` (stereo not drawn), -8.15%. `CCN(CC)P(=O)(Nc1ccc(SC(F)F)cc1)c1ccc(N(C)C)cc1NC(=O)c1ccco1` (stereo not drawn): the inhibition was -14.5%. As for `O=C(NCc1ccc2c(c1)OCO2)c1ccc2c(c1)C(=O)N(CC1CCCO1)C2=O` (stereo not drawn), the inhibition is -19.8%.

For `Cc1cccc2cc3c(N)c(C(=O)N4CCCc5ccccc54)sc3nc12`, the inhibition was 88.5% (active). To `O=C(CCCCCN1C(=O)c2cccc3cccc(c23)C1=O)NCc1ccco1` belongs -16.7%; to `O=C(Nc1ccc2c(c1)OCCO2)c1ccoc1`, -10.9%; to `CCOc1cc(/C=C(\C#N)c2nc(-c3cccs3)c(NC(C)=O)s2)ccc1O`, 93.2% (active). For `CN(CCN1CCOCC1)Cc1nc(-c2ccc3c(c2)OCO3)no1` the value was -2.97%.

For the compound `COc1ccc(NC(=O)COc2ccc(C(=O)OCC(=O)N(C)C3CCS(=O)(=O)C3)cc2OC)cc1` (stereo not drawn), the inhibition was -11.6%.

With `O=C(/C=C/Nc1ccc(S(=O)(=O)Nc2cnc3ccccc3n2)cc1)c1cccnc1`, the inhibition is 0.92%. As to `Oc1[nH]c2ccc(Br)cc2c1N=Nc1nn[nH]n1`, the inhibition is -11.8%. Take `CCCC[C@@H]1CN=C(N)N1CCc1cc(C(F)(F)F)cc(C(F)(F)F)c1`: the inhibition was -11.3%. To `CC(=O)NNC1=Nc2ccccc2N(C)C(C)C1` (stereo not drawn) belongs -1.65%; to `COc1ccc(NC(=O)Nc2ccc3nsnc3c2)cc1`, -9.53%. `COc1ccccc1OCC(=O)OCn1c(SC)nnc(C)c1=O`: the inhibition was -6.57%. In the case of `CCO[C@@H]1OC(C(=O)N2CCOCC2)=C[C@H](C)[C@H]1CCCO`, the inhibition is -7.59%. `CCOC(=O)C1=C(c2ccccc2)N=C2SCC(=O)N2C1c1ccc(O)c(OC)c1` (stereo not drawn): the inhibition is -7.62%. Regarding `O=C(COC(=O)/C=C/c1ccc(S(=O)(=O)N2CCCCCC2)cc1)NCc1ccccc1Cl`, the inhibition was -7.1%. To `CC(C)(C)c1ccc(/C=C/C(=O)Nc2ncccn2)cc1` belongs -8.99%; to `CC(=O)Nc1ccc(NC(=O)c2sc3nc4c(c(-c5ccc(C)cc5)c3c2N)CCC4)cc1`, -13.2%.

For the compound `O=C(COc1ccc(-c2ccccc2)cc1)NN=C1CCCC1`, the inhibition was -13.3%.

As for `O=C(C1=C(O)C(=O)N(c2ncccn2)C1c1cccs1)c1ccco1` (stereo not drawn), the inhibition was 65.7% (active). To `CNc1nc2c(C)cccn2c(=O)c1C=Nc1ccc(OC)cc1` belongs -10.2%; to `CCNc1nc(N)nc(-c2cc(Cl)ccc2OC)n1`, -10.6%. For `CC(C)Oc1ccc(Oc2ccc(C(F)(F)F)cn2)cc1` the value was 6.36%.

Usually inhibition stands for the drop in the measured response relative to a control, in per cent.
